Unmarked numbers belong to inactive results. The rule behind the calls is not given here.
system: Aerobactin synthetase IucA (Klebsiella pneumoniae, hypervirulent); assay: biochemical IucA inhibition screen of LOPAC library by absorbance (AID 1346212); conditions: IucA enzyme assay, absorbance (OD) readout; stronger effect = lower value;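 tested at 8 µM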;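 note: 100% = no compound wells and 0% = no enzyme wells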

Compound	remaining activity [%]
COc1cc2nc(N3CCN(C(=O)C4COc5ccccc5O4)CC3)nc(N)c2cc1OC (stereo not given)	92.2
CN=C(NC#N)Nc1ccc(C2=NNC(=O)CC2C)cc1 (stereo not given)	104
Nc1cc(=O)[nH]c(N)n1	126
N[C@H](C(=O)O)[C@H]1C[C@@H]1C(=O)O	93.8
CC1CN(S(=O)(=O)c2cccc3cnccc23)CCN1 (stereo not given)	102
NCCS(=O)O	101
Cc1cccc(C2CN(C)CCc3c2cc(O)c(O)c3Cl)c1 (stereo not given)	105
NC(=NCCC[C@H](N)C(=O)O)NO	101
Cc1nc2c(OCc3ccccc3)cccn2c1CC#N	126
COc1ccccc1N1CCN(CCN(C(=O)c2ccc(F)cc2)c2ccccn2)CC1	117
CC(=O)[C@H]1CC[C@H]2[C@@H]3CCC4=CC(=O)CC[C@]4(C)[C@H]3CC[C@]12C	123
CN=c1nc(-c2ccccc2)n(-c2ccccc2)s1	109
CNCCC(Oc1ccccc1OC)c1ccccc1 (stereo not given)	104
NC(=O)c1ccccc1	109
Nc1nc2[nH]c(=O)cnc2c(=O)[nH]1	89
CN(CCOc1ccc(C[C@H](Nc2ccccc2C(=O)c2ccccc2)C(=O)O)cc1)c1ccccn1	117
Nc1nc2c(nc(Br)n2C2OC3COP(=O)(O)O[C@@H]3C2O)c(=O)[nH]1 (stereo not given in full)	111
O=c1[nH]c(=O)c2nc3ccccc3nc2[nH]1	114
Cc1cccc(C)c1OCC(C)N (stereo not given)	113
CCCCCCCCc1ccc(-c2ccc(C(=O)O)cc2)cc1	124

Compound	remaining activity [%]
O=C(O)CCC(=O)N1CCCC1C(=O)O (stereo not given)	98.4
Nc1ncnc2c1nc(Br)n2C1OC2COP(=O)(O)O[C@@H]2C1O (stereo not given in full)	113
Oc1ccc(C2CNCc3sccc32)cc1O (stereo not given)	99.3
CCCN(CC1CC1)c1nc(C)nc(Nc2c(Cl)cc(Cl)cc2Cl)c1Cl	102
O=C(O)c1cc([N+](=O)[O-])ccc1NCCCc1ccccc1	118
CN1[C@@H]2CC[C@H]1CC(OC(=O)C(CO)c1ccccc1)C2 (stereo not given in full)	95
CCOC(=O)C1=C(C)NC(C)=C(C(=O)OC)C1c1cccc(Cl)c1Cl (stereo not given)	99.8
CC1=C(C)C(=O)C(CCCCC#CCCCC#CCO)=C(C)C1=O	118
Brc1ccc([C@H]2CN3CCSC3=N2)cc1	105
Cc1cn([C@H]2C=C[C@@H](CO)O2)c(=O)[nH]c1=O	106
CCCn1c(=O)[nH]c(=O)c2[nH]cnc21	103
CC[C@H](NC(=O)c1c(C)c(-c2ccccc2)nc2ccccc12)c1ccccc1	114
O=c1c2ccccc2[nH]c(=S)n1CCN1CCC(=C(c2ccc(F)cc2)c2ccc(F)cc2)CC1	119
N[C@@H](COP(=O)(O)O)C(=O)O	124
OC[C@H]1O[C@@H](n2cnc3c(N[C@H]4CCC[C@@H]4O)ncnc32)[C@H](O)[C@@H]1O	123
CC[C@H]1CN2CCc3cc(OC)c(OC)cc3[C@@H]2C[C@@H]1C[C@H]1NCCc2cc(OC)c(OC)cc21	123
NS(=O)(=O)c1cccc2c1c([N+](=O)[O-])cc1nc(O)c(O)nc12	106
O=C(O)/C(=C/c1c(C(=O)O)[nH]c2cc(Cl)cc(Cl)c12)c1ccccc1	117
N[C@@H](CCCC(=O)O)C(=O)O	110
CNc1ncnc2c1ncn2[C@H]1C[C@H](OP(=O)(O)O)[C@@H](COP(=O)(O)O)O1	124
